# ALR inh: inhibitors of human ALR sulfhydryl oxidase, primary screen, biochemical, H2O2 detection, HRP-luminol luminescence, single point; FAD-linked sulfhydryl oxidase ALR (Homo sapiens), P55789; purified ALR, DTT oxidation; inhibition, % (concentration not given with the values); actives 3.8% (n = 290,000); AID 485317, 2010;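 active = mean replicate inhibition above about 79%, with every replicate also reaching it, limit read from the data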
# Target sequence (P55789 whole entry, looked up): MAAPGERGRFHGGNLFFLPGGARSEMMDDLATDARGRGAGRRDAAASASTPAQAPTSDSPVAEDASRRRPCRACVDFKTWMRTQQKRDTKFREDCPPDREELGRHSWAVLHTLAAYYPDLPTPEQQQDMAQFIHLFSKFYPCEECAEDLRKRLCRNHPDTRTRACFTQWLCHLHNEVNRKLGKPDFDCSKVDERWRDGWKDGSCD
# PHOSPHO1 inh: PubChem AID 1565; actives 1.1% (n = 290,000); recombinant PHOSPHO1, absorbance phosphatase assay; Phosphoethanolamine/phosphocholine phosphatase (Homo sapiens), Q8TCT1; inhibition, % at 13.3 µM; in the data active = inhibition above about 60%
# Target sequence (Q8TCT1 whole entry, looked up): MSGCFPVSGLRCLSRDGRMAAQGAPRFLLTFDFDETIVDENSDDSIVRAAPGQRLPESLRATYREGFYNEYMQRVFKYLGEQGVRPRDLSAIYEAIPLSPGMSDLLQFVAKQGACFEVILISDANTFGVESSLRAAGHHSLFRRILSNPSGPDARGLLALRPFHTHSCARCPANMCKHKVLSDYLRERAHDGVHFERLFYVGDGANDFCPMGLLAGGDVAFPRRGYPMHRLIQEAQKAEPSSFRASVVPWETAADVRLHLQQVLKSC
# PfGluPho inh: PfG6PD enzyme inhibitors, primary screen, biochemical, fluorescence intensity, uHTS; glucose-6-phosphate dehydrogenase-6-phosphogluconolactonase (Plasmodium falciparum 3D7); PfGluPho enzyme, NADPH resazurin-diaphorase fluorescence; inhibition, % at 20 µM; actives 0.78% (n = 350,000);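 active = inhibition reaching at least a set limit at 20 µM in the primary screen, cut at about 59% in these data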;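 note: 0% = DMSO wells with substrate and 100% = DMSO wells lacking glucose-6-phosphate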
# H9c2 protect: cardioprotection against H2O2-induced cell death, primary screen, uHTS, H9c2 cells, ATPLite luminescence. H9c2 cardiomyocytes, H2O2 injury protection, 2 h. actives 0.63% (n = 360,000). AID 588492, 2011. protection from H2O2 cell death, % at 20 µM;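 active = compounds giving at least 50% protection of heart cells from peroxide-induced death in the single-dose screen, raw or plate-pattern-corrected value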;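 note: 0% = DMSO wells with peroxide and 100% = DMSO wells without peroxide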
# PfM18AAP inh: PfM18AAP inhibitors, malaria aminopeptidase, primary screen, biochemical, QFRET, recombinant enzyme. M18 aspartyl aminopeptidase (Plasmodium falciparum 3D7). H-Glu-NHMec fluorogenic cleavage. inhibition, % at 7.35 µM. actives 1.2% (n = 290,000). AID 1822, 2009;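 active = inhibition above the campaign mean inhibition over all tested compounds plus 3 SD, cut at about 28% in these data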;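 note: 0% = plate median of test compound wells and 100% = 2 mM ZnCl2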
# The depositor's hits bear a star; . = not tested or not shown. A selection: hits, their analogues and other compounds. The true share with any hit is near 5.6%.
SMILES,ALR inh,PHOSPHO1 inh,PfGluPho inh,H9c2 protect,PfM18AAP inh
NC(=O)NC(CC(=O)NNC(=O)c1ccccn1)c1ccccc1Cl (configuration not stated),-1.2,.,0.7,2.7,.
COCCNC(=O)c1cc(S(=O)(=O)N(C)C2CCCCC2)ccc1Cl,.,.,-4.6,4.2,.
S=c1[nH]nc(CCc2ccccc2)n1-c1ccc(Cl)cc1,37.7,-21.7,14.4,-0.9,20.5
O=C(NC(=S)Nc1ccc(N2CCCC2)cc1)c1ccccc1[N+](=O)[O-],-1.9,15.0,-3.0,-6.0,0.0
Cc1cc(N/N=C/c2ccc(N(C)C)cc2)nc(NCc2ccccc2)n1,29.5,20.0,13.5,-10.7,2.9
CC(=O)NCCNc1nc2c(-c3ccccc3)nnn2c2ccccc12,6.7,24.8,21.6,55.3*,0.9
CC(=O)c1[nH]c(C)c(C(=O)N2CCCC(Nc3ccc(C(C)C)cc3)C2)c1C (configuration not stated),.,.,4.1,3.2,5.2
CSc1ccccc1NC(=O)CSCc1nc2sc(C)c(C)c2c(=O)[nH]1,56.9,.,18.5,12.1,.
CC(=O)N1CCN(c2ccc(Nc3nc(C)nc4c3oc3ccccc34)cc2)CC1,96.2*,.,20.6,8.9,.
O=C(NNC(=S)NC(=O)c1ccc(Br)cc1)c1cccc([N+](=O)[O-])c1,98.6*,-16.0,-18.4,32.8,-1.8
COc1ccc(-c2nc(SC(C)C(=O)Nc3ccc(NC(C)=O)cc3)n[nH]2)cc1 (configuration not stated),98.3*,.,25.4,-0.1,.
O=C(NC(=S)Nc1cccc2c(O)cccc12)c1ccco1,99.4*,2.5,37.4,-1.7,17.0
Oc1c(Cl)cc(Cl)cc1/C=N/Nc1ncc(Br)cn1,-2.0,18.0,-16.4,58.6*,1.0
CC(C)c1ccc(NC2CCCN(C(=O)c3cccc(N4CCNC4=O)c3)C2)cc1 (configuration not stated),94.8*,23.5,9.7,3.2,1.6
CCN(CC)c1ccc(NC(=O)CCNC(=O)c2ccco2)cc1,99.0*,-11.3,6.1,7.8,5.1
O=C1NCCCc2c1oc1cc(Br)c(O)c(Br)c21,98.8*,-12.8,4.3,-1.3,7.3
c1ccc(-c2nn3c(Cn4nnc5ccccc54)nnc3s2)nc1,-17.9,41.4,40.7,6.9,-26.3
CC12CCC(=O)C=C1CCC1C2CCC2(C)C1CC[C@]2(O)C(=O)CO (some centres not stated),-6.4,67.6*,-8.1,-1.6,4.1
O=C(Nc1ccn(CCCNC2CCN(Cc3ccccc3)CC2)c(=O)n1)OCc1ccccc1,.,.,10.4,-0.8,.
Cc1cccc(C)c1NC(=O)CN(C)C(=O)Cn1c(=O)cnc2ccccc21,-0.2,33.5,-5.2,-0.5,-6.1
COc1ccc(NC(=O)N2CCCC2C(=O)NCCc2ccccc2)cc1 (configuration not stated),39.3,13.8,-15.0,-6.3,-10.7
Cc1ccc(C(=O)N2CCCC(Nc3ccc(C)c(C)c3)C2)c(=O)[nH]1 (configuration not stated),-0.2,9.6,5.7,5.9,-9.1
CCn1nccc1NC(=O)c1csc([C@H]2C[C@H](O)[C@@H](CO)O2)n1,.,.,.,11.7,.
COc1ccc(NC2CCCN(C(=O)c3csc(C)n3)C2)cc1 (configuration not stated),99.3*,28.7,-10.8,-3.7,10.3
O=c1cnnc(Nc2ccc(Nc3ccccc3)cc2)[nH]1,100.1*,-18.3,1.5,5.5,15.4
SMILES,ALR inh,PHOSPHO1 inh,PfGluPho inh,H9c2 protect,PfM18AAP inh
Cc1ccc(-n2c(C)cc(/C=c3/sc4nc5ccccc5n4c3=O)c2C)cc1,-5.5,61.5*,14.7,.,4.1
Cc1n[nH]c(=O)nc1N/N=C/c1ccco1,-5.1,-24.8,-5.6,3.6,1.9
O=C1c2ccccc2C(Nc2ccc3c(c2)OCCO3)N1Cc1ccc2c(c1)OCO2 (configuration not stated),97.9*,2.0,-17.6,10.4,2.2
CC(=O)Nc1ccc(Nc2nnc(-c3ccc(O)cc3)c3ccccc23)cc1,84.1*,41.1,4.2,16.6,9.3
CCC(=O)N1CCC1(C)C(=O)Nc1ccc2c(c1)CCN2C(C)=O (configuration not stated),.,.,.,-5.1,.
COc1cc(NC(=O)Nc2cccc(C(C)=O)c2)cc(OC)c1OC,98.4*,-0.5,11.7,3.8,1.9
O=C(CCc1ccccc1)N1CCCC(Nc2ccc(F)cc2)C1 (configuration not stated),98.2*,-29.3,8.5,-6.2,2.3
COC(=O)c1ccc(-n2nnnc2SC)cc1,-4.5,81.2*,43.1,-3.1,19.3
COc1cc(CNn2cn[nH]c2=S)cc(Cl)c1OCc1ccc(F)cc1,97.4*,-12.3,34.8,-4.4,9.4
Cc1ccc(C(=O)NNC(=O)CCC(=O)NCc2ccccc2)cc1Br,-10.5,21.8,-9.4,-0.5,2.2
Cc1ccc(NC(=O)CSc2nc(=O)cc(N)n2CCc2ccccc2)cc1,98.9*,-2.4,28.2,5.6,-0.8
COc1cc(C)nc(Oc2ccc(/C=N/O)cc2)n1,98.3*,0.6,-9.0,6.3,-8.2
Cc1cccc(OCc2nnc(-c3ccc(F)cc3)o2)c1,.,.,14.8,1.7,.
CCc1nn(CCCC(=O)NC2CCCCC2C)c(=O)c2cc3occc3n12 (configuration not stated),.,.,-2.9,-0.1,.
C=CCn1c(-c2ccccc2[N+](=O)[O-])n[nH]c1=S,89.4*,-130.6,16.9,4.7,2.1
C#CCN1c2ccccc2Sc2cccnc21,72.0,.,-3.9,0.8,-1.4
CCOC(=O)C1(C)C=C(Nc2ccc(OC)cc2)C(=O)N1c1ccc(OC)cc1 (configuration not stated),-5.5,10.9,-10.6,6.0,-0.3
CC(=O)Nc1ccc(S(=O)(=O)Nc2nc3ccccc3nc2Nc2cccc(O)c2)cc1,81.8*,15.9,-24.6,2.2,-8.5
C/C(=N\NC(=O)c1nnn(-c2nonc2N)c1CN1CCCCC1)c1ccccc1O,.,23.0,-6.6,63.2*,4.2
CCN(CC)CCn1c2c(c(SCC(=O)Nc3nc(C)cs3)nc1=O)CCC2,98.7*,.,-8.9,-0.8,.
O=c1c2sccc2n(Cc2cc(=O)n3ccccc3n2)c(=O)n1-c1ccccc1,-0.6,-18.2,18.9,18.1,-1.7
CC(C)C(NC(=O)C1(NC(=O)OCc2ccccc2)CCCC1)C(=O)O (configuration not stated),.,.,-4.8,-0.7,.
CN(C)c1ccc(C(=S)N2CCN(S(=O)(=O)c3ccccc3)CC2)cc1,27.2,27.9,4.5,0.1,7.0
COc1ccc(C(=O)Nc2cccc(NC(=O)c3ccc(OC)c(OC)c3)n2)cc1OC,.,.,16.9,53.5*,0.5
CN(Cc1ccccc1)CC(O)CN(C)Cc1ccccc1,.,.,-6.2,12.9,.
COc1ccc(S(=O)(=O)c2ccc(OC)cc2)cc1,11.9,2.6,-25.3,1.7,2.0
